Inconclusive results are not listed. Where a call stands in place of a potency, no number is given. Active and inactive are the calls of the source. Calls follow the shape of the dose curve; as a rule, active = well fitted inhibition curve with a large enough effect in the repeat runs; inconclusive = weak or mixed curves; inactive = no such curve, though single readings can be large or run the other way.
Potency is read from the fitted curve at half-maximal effect.

Cytochrome P450 3A4 (Homo sapiens), sequence (P08684 whole entry, looked up): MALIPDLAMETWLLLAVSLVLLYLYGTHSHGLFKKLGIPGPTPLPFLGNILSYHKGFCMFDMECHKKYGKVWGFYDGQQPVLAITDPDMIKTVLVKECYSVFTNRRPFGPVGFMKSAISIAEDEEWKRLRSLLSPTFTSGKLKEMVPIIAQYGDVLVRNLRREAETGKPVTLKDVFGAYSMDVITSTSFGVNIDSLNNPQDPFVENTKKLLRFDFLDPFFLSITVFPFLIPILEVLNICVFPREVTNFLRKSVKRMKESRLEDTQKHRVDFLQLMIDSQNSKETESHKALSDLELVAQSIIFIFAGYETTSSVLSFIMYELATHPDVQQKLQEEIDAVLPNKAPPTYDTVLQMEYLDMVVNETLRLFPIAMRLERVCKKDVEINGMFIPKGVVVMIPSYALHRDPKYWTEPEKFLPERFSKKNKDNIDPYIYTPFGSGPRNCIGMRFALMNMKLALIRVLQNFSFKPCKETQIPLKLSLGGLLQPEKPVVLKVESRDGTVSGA

The target of this test is Cytochrome P450 3A4 (Homo sapiens) (UniProt P08684). Put plainly: Cytochrome P450 Family 3 Subfamily A Member 4 (CYP3A4) small molecule antagonists: luciferase reporter qHTS assay (AID 1671201). Also: nearly all actives have a fitted effect of over 50% in size. Conditions: P450-Glo CYP3A4 enzyme, luciferin luminescence, 1 h; series mostly up to 115 µM. The text has this:
National Center for Advancing Translational Sciences [NCATS]
U.S. Environmental Protection Agency [EPA]
National Institutes of Environmental Health Sciences [NIEHS]
National Toxicology Program [NTP]
U.S. Food and Drug Administration [FDA]
Cytochrome P450 (CYP) enzymes are membrane-bound hemeproteins that play a key role in metabolism of drugs and xenobiotics. Evaluation of the effect of chemicals on CYP isozymes is useful to minimize the adverse drug reactions and toxicities in drug development process. Tox21 chemicals were tested for their effect on CYP enzyme activities by using P450-Glo (TM) screening systems (Promega Corporation, Madison, WI). These systems provide a luminescent method containing proluciferin substrates and are converted to luciferin products by CYP isozymes. The luciferin products formed are detected with a luciferin detection reagent, and the amount of light produced is proportional to CYP activity. P450-Glo (TM) CYP3A4 screening system (Catalog. No. V9910) was used to detect the compounds that interfere in CYP3A4 activity. The positive control compound used for CYP3A4 assay is ketoconazole (Sigma-Aldrich, St. Louis, MO).
Tox21 Assay Protocol Summary:
Two ul of enzyme-substrate mix was dispensed into medium binding white/solid 1536-well plates (Greiner Bio-One North America Inc., Monroe, NC) using a BioRaptr Flying Reagent Dispenser (FRD, Beckman Coulter, Brea, CA). Compounds dissolved in DMSO and positive control (ketoconazole) were transferred to the assay plates at 23 nl using a Pintool station (Wako, San Diego, CA). The assay plates were incubated at room temperature for 10 min. Then 2 ul of NADPH regeneration solution was added to each well of the assay plates using an FRD and incubated at room temperature for 1 h. The reaction was stopped by adding 4 ul of detection reagent using an FRD and after 20 min incubation at room temperature the luminescence signal was measured using a ViewLux plate reader (Perkin Elmer, Shelton, CT). Data were expressed as relative luminescence units.
On the technique in general: A reporter such as luciferase makes a cellular process visible.
On to `OCC(c1ccc(Cl)cc1)c1ccc(Cl)cc1`, for which the Potency result is “inactive”.

In the case of `Cc1ccc2nc3sc(=O)sc3nc2c1`, the activity change, negative = inhibition was 0.418% [at 23.6 µM] (inactive).

With `Cc1cc(C)c(C(=O)P(=O)(c2ccccc2)c2ccccc2)c(C)c1`, the Potency was 5.03 µM (active).

As for `CN1CSC(=S)N(C)C1`, the Potency entry is “inactive”.

For `N#Cc1cc([N+](=O)[O-])ccc1N`, the Potency entry is “inactive”.

Regarding `CC(c1ccccc1)(c1ccc(O)cc1)c1ccc(O)cc1`, the Potency was 25.2 µM (active).

For `O=C(c1ccccc1)C(Cl)Cl`, the Potency entry is “inactive”.

With `CCOC(=O)C(O)(c1ccc(Cl)cc1)c1ccc(Cl)cc1`, the Potency entry is “inactive”.

As for `O=S(=O)(C(Cl)(Cl)Cl)C(Cl)(Cl)Cl`, the Potency is 2 µM (active).

Regarding `ClC(Cl)=C(c1ccc(Cl)cc1)c1ccccc1Cl`, the Potency entry was “inactive”.

With `O=[N+]([O-])c1c(Cl)c(Cl)cc(Cl)c1Cl`, the Potency entry was “inactive”.

In the case of `COc1ccc(C(c2ccc(OC)cc2)C(Cl)(Cl)Cl)cc1`, the Potency result is “inactive”.

Regarding `CCN(CC)C(=O)Cl`, the Potency entry is “inactive”.

Regarding `CO/C=C(/C(=O)OC)c1ccccc1Oc1cc(Oc2ccccc2C#N)ncn1`, the Potency entry is “inactive”.

For `O=C1C(I)=CC(=C(c2cc(I)c(O)c(I)c2)c2ccccc2C(=O)O)C=C1I`, the Potency entry was “inactive”.

Consider `CC1COC(Cn2cncn2)(c2ccc(Oc3ccc(Cl)cc3)cc2Cl)O1` (centres undefined), for which the Potency is 0.0796 µM (active).

For the compound `OC(Cc1ccccc1Cl)(Cn1[nH]cnc1=S)C1(Cl)CC1` (centres undefined), the Potency is 5.64 µM (active).

For the compound `Cc1cc(C(C)(C)c2ccc(O)c(C)c2)ccc1O`, the Potency was 1.91 µM (active).

With `Clc1ccccc1-c1ccccc1Cl`, the Potency entry was “inactive”.
